Our source for the IC50 values is PubChem BioAssay AID651939 (The Scripps Research Institute Molecular Screening Center, 2012).

One may read the IC50 as the concentration needed to halve the response being measured.

Each structure is given as a SMILES string. This is one part of the list. Values without a mark were called inactive. Active and inactive are the calls of the source. No stated cut-off is given here; in the data, active means IC50 below about 9 µM; inactive means the rest.

The nature of this test: compound binding to PG126 antibody – biochemical, TR-FRET, distinct HIV envelope site, counter-screen for PG9 antibody binder project, dose response (AID 651939). The conditions noted are these: TR-FRET binding to antibody PG126, counterscreen.
In the case of `O=C(Nc1nnc(-c2ccccc2F)s1)c1ccccc1F`, the IC50 was 17.9 µM.
On to `S=c1[nH]c2ccccc2c2ccccc12`, for which the IC50 is 60.4 µM.
As for `COC(=O)C1=C(C)N(Cc2ccccc2C(F)(F)F)C(=NCc2ccc(OC)cc2)NC1c1cccc(C(F)(F)F)c1` (configuration not stated), the IC50 is above 67 µM.
On to `CC1(C)Cc2ccccc2-c2[nH]c(=S)[nH]c(=O)c21`, for which the IC50 is 66.1 µM.
Take `Cc1cccc(Nc2nc3c(S(=O)(=O)c4ccccc4)nnn3c3ccccc23)c1C`: the IC50 is 3.75 µM (active).
On to `O=C(Oc1ccccc1)Oc1ccc2c(c1)oc(=O)c1ccccc12`, for which the half-maximal inhibitory concentration (IC50) was 4.13 µM (active).
Next, `COc1ccc(-c2c(C)nn3c(N4CCC(C(=O)N5CCCCC5)CC4)cc(C)nc23)cc1OC`: above 67 µM.
